# SRC3 inh: inhibits human SRC3 coactivator. HEK293 GAL4-SRC3 luciferase reporter, luminescence. inhibition, % at 3.6 µM. hit rate 0.17% among 360,000. AID 588352;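 active = inhibition above a per-campaign cutoff, the mean of all compounds plus 3 SD, cut at about 60% in these data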;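 note: 0% = DMSO-treated cells and 100% = gossypol-treated cells at 36 µM; higher means less SRC3-driven luciferase light from the GAL4 reporter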
# NCOA2 inhibitor: inhibits human steroid receptor coactivator 2; Q15596; HEK293 GAL4-SRC2 luciferase reporter, luminescence; inhibition, % at 9 µM; hit rate 0.17% among 370,000; AID 651957;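 active = inhibition above the mean inhibition of all tested compounds plus 3 SD, set per campaign, cut at about 52% in these data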;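 note: 0% = DMSO treated cells and 100% = cells given Gossypol at 36 µM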
# Target sequence (Q15596 whole entry, looked up, the tested form may be a part): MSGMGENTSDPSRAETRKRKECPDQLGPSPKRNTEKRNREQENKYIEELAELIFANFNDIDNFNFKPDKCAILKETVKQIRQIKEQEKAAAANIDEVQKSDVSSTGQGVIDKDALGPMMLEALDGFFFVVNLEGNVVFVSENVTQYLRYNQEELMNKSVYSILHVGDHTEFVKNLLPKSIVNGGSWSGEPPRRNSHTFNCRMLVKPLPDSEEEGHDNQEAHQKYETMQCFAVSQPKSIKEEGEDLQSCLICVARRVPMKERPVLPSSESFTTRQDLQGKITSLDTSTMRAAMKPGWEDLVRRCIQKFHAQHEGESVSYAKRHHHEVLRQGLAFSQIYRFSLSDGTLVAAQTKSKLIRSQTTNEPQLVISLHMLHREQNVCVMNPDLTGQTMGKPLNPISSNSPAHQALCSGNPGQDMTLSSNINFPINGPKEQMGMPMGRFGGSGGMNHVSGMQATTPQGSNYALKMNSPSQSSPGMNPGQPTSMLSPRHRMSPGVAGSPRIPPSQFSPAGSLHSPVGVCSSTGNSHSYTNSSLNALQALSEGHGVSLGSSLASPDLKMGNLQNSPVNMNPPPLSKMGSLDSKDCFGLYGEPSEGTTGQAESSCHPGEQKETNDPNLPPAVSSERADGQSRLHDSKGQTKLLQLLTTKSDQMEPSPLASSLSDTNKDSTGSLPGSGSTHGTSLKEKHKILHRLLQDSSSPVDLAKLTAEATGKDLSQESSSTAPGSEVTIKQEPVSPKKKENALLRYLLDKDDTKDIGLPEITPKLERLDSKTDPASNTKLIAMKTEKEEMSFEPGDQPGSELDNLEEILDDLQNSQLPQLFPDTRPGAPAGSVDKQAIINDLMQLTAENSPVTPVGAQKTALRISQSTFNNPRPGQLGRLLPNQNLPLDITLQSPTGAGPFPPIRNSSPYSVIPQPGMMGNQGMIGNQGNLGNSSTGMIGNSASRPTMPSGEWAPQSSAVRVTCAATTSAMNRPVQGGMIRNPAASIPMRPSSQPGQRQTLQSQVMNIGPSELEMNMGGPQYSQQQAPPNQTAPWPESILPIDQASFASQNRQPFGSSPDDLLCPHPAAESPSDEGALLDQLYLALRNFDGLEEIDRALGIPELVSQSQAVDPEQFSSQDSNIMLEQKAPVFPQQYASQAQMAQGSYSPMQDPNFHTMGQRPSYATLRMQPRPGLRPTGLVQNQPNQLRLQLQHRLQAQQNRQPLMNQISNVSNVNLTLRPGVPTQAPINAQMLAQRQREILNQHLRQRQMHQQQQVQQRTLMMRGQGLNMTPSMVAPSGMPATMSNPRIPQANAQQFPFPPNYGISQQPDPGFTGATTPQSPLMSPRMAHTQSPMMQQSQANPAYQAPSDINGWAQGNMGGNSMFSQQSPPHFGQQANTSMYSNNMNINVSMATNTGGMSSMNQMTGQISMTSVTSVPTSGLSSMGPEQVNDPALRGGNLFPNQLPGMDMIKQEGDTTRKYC
# LGR2 antag: Drosophila LGR2 receptor signaling inhibition. HEK293 LGR2, CRE-luciferase, bursicon-stimulated, 4 h. inhibition, % at 9.99 µM. hit rate 0.35% among 380,000;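 active = drop in luminescence signal, shown as inhibition above about 50% in the replicate tests, limit read from the data, passing the limit was not always enough; inconclusive = probably only some replicates passing the limit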;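 note: agonist challenge used bursicon conditioned medium at about half maximal strength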
# NCOA1 inh: inhibits human SRC1 coactivator; HEK293 GAL4-SRC1 luciferase reporter, luminescence; hit rate 0.12% among 360,000; Q15788; inhibition, % at 3.6 µM; AID 588354;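 active = inhibition above the campaign mean plus 3 SD, with each screening campaign given its own cutoff, cut at about 60% in these data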;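 note: 0% = DMSO treated cells and 100% = gossypol at 36 µM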
# LRH-1 inv ag: inverse agonists of human LRH-1 (NR5A2) | inhibition, % at 3.6 µM | hit rate 0.13% among 360,000 | HEK293T StAR-luciferase reporter, LRH-1 transfected, 24 h | AID 602396;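 active = inhibition above the mean inhibition of all tested compounds plus 3 SD, cut at about 73% in these data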;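 note: 0% = DMSO wells and 100% = reporter-only cells lacking LRH-1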
# * hit, by the source's call; i = inactive; ? = inconclusive; nt = no result given. Rows were chosen to be rich in hits. Some 0.45% of all compounds tested hit in one or more screens of this group.
SMILES,SRC3 inh,NCOA2 inhibitor,LGR2 antag,NCOA1 inh,LRH-1 inv ag
CCCCC(=O)N(C)c1c(C)nc2ccc(C(=O)N3CCCCC3)cn12,14.7,14.3,99.7*,-6.0,-0.6
COC(=O)C[C@@H]1CC[C@H]2[C@H](COc3ccc(NS(=O)(=O)c4ccc(F)cc4)cc3C(=O)N2C)O1,nt,nt,9.5,nt,nt
O=C(Nc1cccc(O)c1)C(=O)Nc1ccccn1,-59.7,-24.3,77.8*,-93.1,-128.6
O=C(Nc1ccc2ccccc2c1)c1ccccc1O,-76.0,16.7,76.2*,-83.9,-73.9
CC(C)CC#Cc1cnc2c(c1)C(=O)N([C@H](C)CO)C[C@H](C)[C@H](CN(C)Cc1ccccc1)O2,nt,nt,-8.9,nt,nt
CC(=NNc1ccc2ccccc2n1)c1ccccn1,nt,38.2,103.6*,nt,nt
c1ccc2c(-c3cnc4cccnn34)cncc2c1,16.6,9.9,-9.0,-54.5,1.7
OC1CCC(Nc2ccn3nc(-c4cccc(OCc5ccccc5)c4)cc3n2)CC1 (stereo unspecified),2.7,-33.0,52.4*,3.0,-9.2
CCN(CC)c1ccc2cc(NC(=O)CCC(=O)O)c(=O)oc2c1,57.3,84.7*,19.3,60.5,64.2
C[C@H](CO)N1C[C@H](C)[C@@H](CN(C)Cc2ccc(Cl)c(Cl)c2)Oc2ccc(NS(=O)(=O)c3ccc(F)cc3)cc2CC1=O,nt,nt,12.2,nt,nt
C[C@@H]1CN([C@@H](C)CO)C(=O)c2cc(NS(=O)(=O)c3ccc(F)cc3)ccc2O[C@@H](C)CCCCO[C@@H]1CN(C)C(=O)Nc1cccc2ccccc12,nt,nt,21.1,nt,nt
COC(=O)c1ccc(NC(=O)c2nc(S(=O)(=O)Cc3cccc(C)c3)ncc2Cl)cc1,-58.5,59.6*,6.2,-80.7,11.4
O=c1c2ccccc2cnn1-c1nc2ccccc2[nH]1,64.9*,82.8*,100.4*,69.6*,40.9
Cc1cc2sc3ccc(C#CC4(O)CCCCC4)cc3c(=O)c2cc1C,86.7*,82.0*,nt,87.6*,78.3*
COc1ccc2[nH]c3c(c2c1)CC(C)NC3=O (stereo unspecified),52.2,35.9,28.4,66.3*,37.2
O=C(OCCC12CC3CC(CC(C3)C1)C2)c1ccc(NCc2cc(O)ccc2O)cc1,74.1*,94.0*,-21.6,55.9,51.6
CCCCC(=O)NC(c1ccc(OC)cc1)c1ccc2cccnc2c1O (stereo unspecified),35.9,4.7,10.8,13.7,102.6*
CC(C)C(=O)NC(c1ccc(Cl)cc1Cl)c1ccc2cccnc2c1O (stereo unspecified),23.5,10.0,25.5,32.6,83.5*
C[C@H]1CN([C@@H](C)CO)S(=O)(=O)c2ccc(C3=CCCC3)cc2O[C@H]1CN(C)S(C)(=O)=O,nt,nt,-7.0,nt,nt
CCC(=O)Nc1cc(SCCO)cc([N+](=O)[O-])c1,0.2,-9.3,nt,9.8,-1.3
CCCNC1=C(N(C(C)=O)c2cccc(F)c2)C(=O)c2ccccc2C1=O,40.2,57.8*,12.0,27.6,78.8*
Nc1ccc(-c2nc3c(Cl)cc(N)cc3[nH]2)cc1,38.3,53.3*,nt,38.0,17.4
O=c1ccc2ccccc2c2ccccc12,74.7*,69.9*,3.4,63.9*,92.9*
COc1ccccc1N(Cc1ccccc1)S(=O)(=O)c1cccc(C(=O)Nc2cc(C)ccn2)c1,-174.1,-0.5,55.2*,-93.3,-169.8
O=C1/C(=C\c2ccccc2)SC(=S)N1CCC(=O)N1CCCCC1CCO (stereo unspecified),8.9,4.8,1.8,-4.7,7.0
SMILES,SRC3 inh,NCOA2 inhibitor,LGR2 antag,NCOA1 inh,LRH-1 inv ag
COc1cc(C2c3cc4c(cc3C(OC3OC5COC(c6cccs6)OC5C(O)C3O)C3COC(=O)C23)OCO4)cc(OC)c1O (stereo unspecified),76.7*,-3.0,40.7,80.6*,65.0
COc1ccc2[nH]c3c(c(=O)c2c1)CCCC3,6.8,-6.5,-5.4,9.9,-20.3
COc1ccc2c3c(n(C)c2c1)[C@@H](CO)N(S(=O)(=O)c1ccc(C)cc1)CC31CN(S(=O)(=O)c2ccc(C)cc2)C1,nt,nt,-6.4,nt,nt
Cc1ccnc(NC(=O)c2ccccc2NC(=O)c2ccccc2)c1,2.1,-8.3,-10.7,5.2,9.8
COc1ccc2c3c([nH]c2c1)[C@@H](CO)N(Cc1ccccn1)CC31CN(C(=O)c2ccccn2)C1,nt,nt,-9.4,nt,nt
CC[n+]1c(/C=C/c2c[nH]c3ccccc23)ccc2cc(C)ccc21,nt,-9.9,107.8*,nt,nt
CCC(=O)NC(c1ccc(C)cc1)c1ccc2cccnc2c1O (stereo unspecified),64.2*,34.2,34.0,40.8,19.4
N#CNC(=Nc1ccccc1)SCc1ccc(C(=O)O)cc1,0.0,31.9,-13.9,-4.8,-5.7
O=C(O)c1ccc(S(=O)(=O)NN=Cc2c[nH]c3ccccc23)cc1,0.4,10.4,11.7,0.7,38.4
CCC(=O)N1[C@H](CO)[C@@H](c2ccccc2)C12CN(C(=O)c1ccc(F)cc1)C2,nt,nt,9.0,nt,nt
COc1ccc(C(=O)NOCc2ccccc2)cc1,-97.1,-8.4,73.3*,-107.7,-102.7
C[C@H](CO)N1C[C@H](C)[C@H](CN(C)C(=O)Nc2ccccc2)Oc2ccc(NC(=O)CCCCCC(=O)Nc3ccccc3N)cc2C1=O,nt,nt,8.1,nt,nt
O=C(C[C@@H]1C[C@@H]2c3cc(NC(=O)CC4CC4)ccc3O[C@@H]2[C@@H](CO)O1)NCc1cccnc1,nt,nt,6.7,nt,nt
O=c1cc(-c2ccccc2)oc2ccc3ccccc3c12,-9.4,-38.8,101.2*,-24.7,-54.6
CCOC(=O)c1ccc(-c2ccc(N3C(c4cccc(OC)c4)=Cc4ccc(F)cc4C3CC(C)=O)cc2)cc1F (stereo unspecified),nt,59.6*,8.7,nt,20.7
CCCNC(=O)c1ccc2snnc2c1,-3.2,20.1,13.1,-3.9,-5.8
CCOc1ccc(C(=O)Nc2cc(C)ccn2)cc1,-32.9,7.7,64.9*,-87.7,-58.6
Cc1nc(Sc2nnnn2C)c2c3c(sc2n1)CCC3,6.7,24.6,nt,-17.9,10.2
O=C(Nc1ccccc1)C(=O)Nc1ccccn1,-38.9,-29.5,65.2*,-48.7,-74.0
CC(C)(C)c1ccc(C(=O)CCC(=O)OCC(=O)NCCc2ccc(S(N)(=O)=O)cc2)cc1,-1.6,54.0*,5.6,-2.7,26.2
COc1ccc(C(=O)Nc2ccc3ccccc3c2)cc1,-58.7,-60.0,73.7*,-23.5,-138.8
Clc1cc2cccnc2c2ncccc12,11.3,20.1,-5.8,-3.5,-5.6
CC(C)n1cnc2c(Nc3ccc(F)c(Cl)c3)nc(NCCO)nc21,-6.6,-46.1,nt,-14.9,8.7
COc1ccc(Cl)cc1C(=O)CSc1nnnn1C1CCCC1,-12.5,-31.8,-18.2,3.8,6.4
COc1ccc2c3c(n(C)c2c1)[C@H](CO)N(S(C)(=O)=O)CC31CN(C(=O)Nc2cccc(F)c2)C1,nt,nt,-15.2,nt,nt
O=C(/C=C\Nc1ccc2c(c1)OCO2)c1ccccn1,34.4,73.1*,nt,12.1,-34.2
O=C(C1CC1)N1CC(=O)N2[C@H](CO)[C@@H](c3ccc(C#Cc4cccc(F)c4)cc3)[C@H]2C1,nt,nt,4.1,nt,nt
COc1ccc2c3c(n(C)c2c1)[C@@H](CO)N(C(=O)CC1CC1)CC31CCN(Cc2ccncc2)CC1,nt,nt,-4.4,nt,nt
CCCNC(=O)N1CC2(CN(S(=O)(=O)CC)C2)c2c(n(C)c3cc(OC)ccc23)[C@@H]1CO,nt,nt,-1.7,nt,nt
COc1ccc([C@@]23Oc4cc(OC)cc(OC)c4[C@]2(O)[C@H](O)[C@H](C(=O)N(C)C)[C@H]3c2ccccc2)cc1,89.5*,71.9*,99.2*,90.3*,99.5*
